According to the antibiotic and cytotoxicity screens of Wong et al. (2023):
The campaign covered roughly 39,000 compounds. About 3,300 (8.5%) were called active. Only a selection was taken, and actives are over-represented in it overall.

What follows are compounds tested on HepG2 (assay: cytotoxicity call (relative viability < 0.9)). Conditions: 10 µM.

Structure (SMILES) | cytotoxicity call
NCc1ccc(-c2ccc(Br)cc2)cc1 | inactive
CCS(=O)(=O)N1C[C@]2(CN(C2)C(=O)Nc2ccc(cc2F)F)c2c(n(c3cc(ccc23)OC)C)[C@@H]1CO | inactive
C[C@@H]1CN([C@H](C)CO)C(=O)Cc2cc(NS(=O)(=O)c3ccc(Cl)cc3)ccc2O[C@H]1CN(C)S(C)(=O)=O | inactive
COc1ccc2[nH]cc(CCNC(C)=O)c2c1 | inactive
CC(=O)NCCCC[C@@H]1NC(=O)[C@H]2C[C@@H](C(=O)NCCCCCCN(C)C)[C@@H](c3ccc(O)cc3)N2C1=O | inactive
O=C(C[C@@H]1C[C@H]2c3cc(NS(=O)(=O)c4ccc(F)cc4)ccc3O[C@H]2[C@H](CO)O1)NCc1ccccc1 | inactive
COc1ccc(S(=O)(=O)Nc2ccc3c(c2)C(=O)N([C@H](C)CO)C[C@@H](C)[C@@H](CN(C)Cc2ccc(Oc4ccccc4)cc2)O3)cc1 | inactive
C[C@@H]1CCCCO[C@@H](CN(C)CC2CCCCC2)[C@H](C)CN([C@H](C)CO)C(=O)c2cc(NS(=O)(=O)c3ccc(F)cc3)ccc2O1 | inactive
Nc1cc(N)nc(SCCC(=O)O)n1 | inactive
COc1ccc(S(=O)(=O)N(C)C[C@@H]2OCCCC[C@H](C)Oc3ccc(NC(=O)Nc4ccc(C(F)(F)F)cc4)cc3C(=O)N([C@@H](C)CO)C[C@H]2C)cc1 | inactive
C[C@@H]1CN([C@@H](C)CO)C(=O)c2cccc(NC(=O)C3CCCCC3)c2O[C@H]1CN(C)Cc1ccc(Oc2ccccc2)cc1 | inactive
C[C@H]1CCCCO[C@H](CN(C)Cc2ccc(Cl)c(Cl)c2)[C@@H](C)CN([C@@H](C)CO)C(=O)c2cc(NC(=O)Cc3ccccc3)ccc2O1 | active
C[C@@H]1CCCCO[C@H](CN(C)Cc2ccccc2)[C@H](C)CN([C@@H](C)CO)C(=O)c2cc(NC(=O)Nc3ccc(F)cc3)ccc2O1 | active
C[C@@H]1CN([C@@H](C)CO)C(=O)c2cc(NC(=O)Cc3ccccc3)ccc2O[C@@H](C)CCCCO[C@@H]1CN(C)Cc1ccc(C(F)(F)F)cc1 | inactive
COc1ccc(NC(=O)Nc2cccc3c2O[C@@H](CN(C)Cc2ccc(C(=O)Nc4ccccc4N)cc2)[C@@H](C)CN([C@H](C)CO)C3=O)cc1 | inactive
C[C@@H]1CCCCO[C@H](CN(C)C(=O)CCCN(C)C)[C@@H](C)CN([C@@H](C)CO)C(=O)c2cc(N(C)C)ccc2O1 | inactive
C[C@@H]1CN([C@@H](C)CO)C(=O)Cc2cc(NC(=O)c3ccncc3)ccc2O[C@@H]1CN(C)Cc1ccc2c(c1)OCO2 | inactive
O=C(C[C@@H]1C[C@H]2c3cc(NS(=O)(=O)c4ccc(F)cc4)ccc3O[C@H]2[C@@H](CO)O1)NCc1cccc(F)c1 | inactive
C[C@H](CO)N1C[C@H](C)[C@@H](CN(C)S(=O)(=O)c2cn(C)cn2)Oc2c(NS(=O)(=O)c3ccc(Cl)cc3)cccc2C1=O | inactive
COc1ccc(NC(=O)N(C)C[C@H]2OCCCC[C@@H](C)Oc3ccc(NC(=O)Nc4ccccc4)cc3C(=O)N([C@H](C)CO)C[C@@H]2C)cc1 | active
Cc1noc(C)c1NC(=O)N(C)C[C@@H]1Oc2c(NC(=O)Nc3ccc(C(F)(F)F)cc3)cccc2C(=O)N([C@H](C)CO)C[C@H]1C | inactive

Structure (SMILES) | cytotoxicity call
Cc1noc(C)c1S(=O)(=O)Nc1ccc2c(c1)C(=O)N([C@@H](C)CO)C[C@H](C)[C@H](CN(C)C(=O)NC1CCCCC1)O2 | inactive
O=C(C[C@@H]1CC[C@H](NC(=O)Nc2ccc3c(c2)OCO3)[C@@H](CO)O1)NCCCN1CCOCC1 | inactive
O=C(C[C@@H]1C=C[C@H](NC(=O)c2cccc(F)c2)[C@@H](CO)O1)NCCN1CCCC1 | inactive
CC(C)N1C[C@H](C)[C@@H](CN(C)Cc2ccc(Oc3ccccc3)cc2)Oc2c(NC(=O)C3CCNCC3)cccc2C1=O | active
CC(C)(C)N1C[C@H](C(=O)O)CC1=O | inactive
C[C@H]1CCCCO[C@H](CN(C)Cc2ccc(C(F)(F)F)cc2)[C@@H](C)CN([C@@H](C)CO)C(=O)c2cc(NC(=O)Cc3ccccc3)ccc2O1 | active
COc1ccc(S(=O)(=O)Nc2cccc3c2O[C@@H](CN(C)S(=O)(=O)c2ccc(OC)cc2)[C@@H](C)CN([C@@H](C)CO)C3=O)cc1 | inactive
C[C@@H]1CN([C@@H](C)CO)C(=O)c2cccc(NC(=O)Nc3ccc(F)cc3)c2O[C@@H]1CN(C)Cc1ccc(C(=O)Nc2ccccc2N)cc1 | active
Cc1cc(CN)cc(C)c1NC(=O)c1ccc(-c2cc(Cl)ccc2Cl)o1 | active
Cc1noc(C)c1NC(=O)Nc1ccc2c(c1)C(=O)N([C@H](C)CO)C[C@H](C)[C@H](CN(C)Cc1ccc(-c3ccccc3)cc1)O2 | inactive
CC(C)NC(=O)Nc1cccc2c1O[C@H](CN(C)C(=O)NC1CCCCC1)[C@@H](C)CN([C@@H](C)CO)C2=O | inactive
Cc1ccc(S(=O)(=O)Nc2cccc3c2O[C@H](CN(C)C(=O)Nc2cccc4ccccc24)[C@@H](C)CN([C@H](C)CO)C3=O)cc1 | inactive
COCC#Cc1ccc2c(c1)O[C@@H](CN(C)S(=O)(=O)c1ccc(C)cc1)[C@@H](C)CN([C@@H](C)CO)S2(=O)=O | inactive
C[C@H](CO)N1C[C@H](C)[C@@H](CN(C)S(=O)(=O)c2cn(C)cn2)Oc2ccc(NS(=O)(=O)c3cccs3)cc2CC1=O | inactive
Cc1ccc(S(=O)(=O)N(C)C[C@@H]2Oc3ccc(NC(=O)Nc4ccc(C(F)(F)F)cc4)cc3CC(=O)N([C@H](C)CO)C[C@H]2C)cc1 | inactive
Cc1ccc(Cn2c3ccccc3c3ccccc32)cc1 | inactive
C[C@@H]1CCCCO[C@@H](CN(C)Cc2ccc(Cl)c(Cl)c2)[C@H](C)CN([C@@H](C)CO)C(=O)c2cc(NC(=O)Cc3ccccc3)ccc2O1 | active
CN1C(=O)c2cc(NC(=O)Cc3cccs3)ccc2OC[C@H]2O[C@H](CC(=O)NCCCN3CCOCC3)CC[C@H]21 | inactive
COc1ccc(S(=O)(=O)Nc2ccc3c(c2)C(=O)N([C@H](C)CO)C[C@@H](C)[C@@H](CN(C)Cc2ccc(Cl)c(Cl)c2)O3)cc1 | inactive
COc1ccc(COC[C@]23NC(=S)N[C@H](c4ccccc4O2)[C@@H]3CO[Si](C)(C)C(C)(C)C)cc1 | inactive
CCC(=O)C12CC3CC(CC(C3)C1)C2 | inactive

Structure (SMILES) | cytotoxicity call
C[C@@H]1CN([C@H](C)CO)C(=O)c2cccc(NC(=O)c3cnccn3)c2O[C@H]1CN(C)Cc1ccncc1 | inactive
C[C@@H]1CN([C@@H](C)CO)C(=O)c2cc(C#CCc3ccccc3)cnc2O[C@H]1CN(C)CC1CCOCC1 | inactive
C[C@@H]1CCCCO[C@@H](CN(C)S(=O)(=O)c2ccc(F)cc2)[C@H](C)CN([C@@H](C)CO)C(=O)c2cc(NS(=O)(=O)c3ccc(Cl)cc3)ccc2O1 | inactive
CC(=O)N[C@H]1[C@H](O[C@@H]2[C@@H](O)[C@H](C)O[C@@H](Oc3ccc4c(=O)c(-c5ccc(O)cc5)coc4c3)[C@@H]2O)O[C@H](CO)[C@@H](O[C@@H]2O[C@@H](C)[C@H](O)[C@@H](O)[C@H]2O)[C@@H]1O | inactive
C[C@@H]1CN([C@@H](C)CO)C(=O)c2cc(NS(=O)(=O)c3ccc(Cl)cc3)ccc2O[C@@H](C)CCCCO[C@@H]1CN(C)CC1CCCCC1 | inactive
O=C(NCC1(c2nc(-c3ccccc3)cs2)CCOCC1)c1cccc(-c2noc(C(F)(F)F)n2)c1 | inactive
C[C@H](CO)N1C[C@H](C)[C@@H](CN(C)C(=O)c2cnccn2)Oc2ncc(-c3cccc(C#N)c3)cc2C1=O | inactive
CCOC(=O)/C(C#N)=C1/C=CN(C)C=N1 | active
COc1cccc(S(=O)(=O)N2C[C@H](O)COC[C@H]3O[C@@H](CC(=O)NCCCN4CCOCC4)CC[C@@H]32)c1 | inactive
C[C@@H]1CN([C@H](C)CO)C(=O)c2cc(NC(=O)CCCCCC(=O)Nc3ccccc3N)ccc2O[C@@H]1CN(C)Cc1ccc(C(F)(F)F)cc1 | inactive
COc1ccc2c3c([nH]c2c1)[C@H](CO)N(Cc1ccc(cc1)Cl)C[C@]13CCN(CC1)Cc1ccccc1 | active
O=C(C[C@@H]1C[C@@H]2c3cc(NC(=O)c4ccc5c(c4)OCO5)ccc3O[C@@H]2[C@H](CO)O1)NCC(F)(F)F | inactive
O=C(C[C@H]1C[C@H]2c3cc(NC(=O)c4ccc5c(c4)OCO5)ccc3O[C@H]2[C@H](CO)O1)NCc1ccc(Oc2ccccc2)cc1 | active
COc1cccc(-c2cn(CC[C@H]3CC[C@@H](NC(=O)CN(C)C)[C@H](CO)O3)nn2)c1 | inactive
C[C@@H]1CN([C@@H](C)CO)C(=O)c2cc(NC(=O)CCC(F)(F)F)ccc2O[C@@H](C)CCCCO[C@@H]1CN(C)S(=O)(=O)c1ccc(Cl)cc1 | inactive
C[C@@H]1CN([C@@H](C)CO)C(=O)c2cc(NC(=O)Nc3ccc(C(F)(F)F)cc3)ccc2O[C@@H]1CN(C)C(=O)NC1CCCCC1 | active
C[C@H]1CN([C@@H](C)CO)C(=O)c2cc(NC(=O)Nc3cccc4ccccc34)ccc2O[C@H]1CN(C)CC1CCCCC1 | active
Cc1noc(C)c1NC(=O)Nc1ccc2c(c1)CC(=O)N([C@H](C)CO)C[C@H](C)[C@@H](CN(C)C(=O)NC(C)C)O2 | inactive
COCC#Cc1cnc2c(c1)C(=O)N([C@H](C)CO)C[C@@H](C)[C@@H](CN(C)S(=O)(=O)c1ccccc1)O2 | inactive
C[C@@H]1CN([C@H](C)CO)C(=O)c2cc(NC(=O)Nc3ccc4c(c3)OCO4)ccc2O[C@@H](C)CCCCO[C@@H]1CN(C)Cc1ccc2c(c1)OCO2 | active
